# Assay results: the supplement of paper PMC8728848
# Only a selection was taken, and the strongest signals are over-represented in it overall.
# B1: LlpA (Arthrobacter sp) (protein)
# chain: MGSSHHHHHHSSGLVPRGSHMTLHPETALRPGAAATSPNSRYRLLYQTDGNLVLYGPDGPLWDSGTNGHGAGACIMQADGNLVLYGPNDEYVWDTETDNNPGSRLVIQDDGNAVIYRPDGSPLWATETCQPPGSADSHVLQSGSTLTPTHGIRSANGLYGLLYQTDGNLVFYGPDGPLWDSGTNGRGAGACIMQPDGNLVLYGPHDEYVWDTETDNNPGSRLVIQDDGNAVIYRPDGNPTWVTGTH
# Tests used:
# Assay in all cases: glycan array binding signal (z-score within array); higher = stronger binding
# Details in all cases: glycan notation: IUPAC condensed, linker removed
# [1] = molecular target: Fuc(a1-2)Gal(b1-3)GalNAc(a1-3)[Fuc(a1-2)]Gal(b1-4)Glc
# In short: (§1)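 The Consortium for Functional Glycomics database supplied 3228 glycan arrays, of which those lacking an available protein sequence were dropped. The binding signal, a within-array Z-score, was averaged across arrays of the same protein sequence and across linkers. Negative scores can be read as non-binding.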
# [2] = molecular target: Fuc(a1-2)Gal(b1-4)Fuc(a1-3)]GlcNAc(b1-2)Man(a1-3)[Fuc(a1-2)Gal(b1-4)[Fuc(a1-3)]GlcNAc(b1-2)Man(a1-6)]Man(b1-4)GlcNAc(b1-4)GlcNAc
# In short: as §1
# [3] = molecular target: Fuc(a1-2)Gal(b1-4)[Fuc(a1-3)]GlcNAc(b1-2)Man(a1-3)[Fuc(a1-2)Gal(b1-4)[Fuc(a1-3)]GlcNAc(b1-2)Man(a1-6)]Man(b1-4)GlcNAc(b1-4)[Fuc(a1-6)]GlcNAc
# In short: as §1
# [4] = molecular target: Fuc(a1-2)Gal(b1-4)[Fuc(a1-3)]GlcNAc(b1-3)Gal(b1-4)[Fuc(a1-3)]GlcNAc(b1-3)Gal(b1-4)[Fuc(a1-3)]GlcNAc
# In short: as §1
# Fuc(a1-2)Gal6S(b1-4)Glc = molecular target: Fuc(a1-2)Gal6S(b1-4)Glc
# In short: as §1
# [5] = molecular target: Fuc(a1-2)[Gal(a1-3)]Gal(b1-3)GalNAc(b1-3)Gal(a1-4)Gal(b1-4)Glc
# In short: as §1
# [6] = molecular target: Fuc(a1-2)[Gal(a1-3)]Gal(b1-4)[Fuc(a1-3)]Glc
# In short: as §1
# [7] = molecular target: Fuc(a1-2)[Gal(a1-3)]Gal(b1-4)[Fuc(a1-3)]GlcNAc
# In short: as §1
# [8] = molecular target: Fuc(a1-2)[GalNAc(a1-3)]Gal(b1-3)GlcNAc(b1-3)GalNAc
# In short: as §1
# [9] = molecular target: Fuc(a1-2)[GalNAc(a1-3)]Gal(b1-4)Glc
# In short: as §1
# Fuc(a1-3)GlcNAc = molecular target: Fuc(a1-3)GlcNAc
# In short: as §1
# [10] = molecular target: Fuc(a1-3)[Gal(b1-4)]GlcNAc6S
# In short: as §1
# Gal(b1-3)Gal(b1-4)GlcNAc = molecular target: Gal(b1-3)Gal(b1-4)GlcNAc
# In short: as §1
# [11] = molecular target: Gal(b1-3)GlcNAc(a1-6)Gal(b1-4)GlcNAc
# In short: as §1
# [12] = molecular target: Gal(b1-3)GlcNAc(b1-6)GalNAc
# In short: as §1
# [13] = molecular target: Gal(b1-4)GlcNAc(b1-2)Man(a1-3)[Gal(b1-4)GlcNAc(b1-2)Man(a1-6)]Man(b1-4)GlcNAc(b1-4)[Fuc(a1-6)]GlcNAc
# In short: as §1
# [14] = molecular target: Gal(b1-4)GlcNAc(b1-3)Gal(b1-4)GlcNAc
# In short: as §1
# [15] = molecular target: Gal(b1-4)GlcNAc(b1-3)Gal(b1-4)GlcNAc(b1-3)Gal(b1-4)GlcNAc(b1-2)[Gal(b1-4)GlcNAc(b1-3)Gal(b1-4)GlcNAc(b1-3)Gal(b1-4)GlcNAc(b1-6)]Man(a1-6)[Gal(b1-4)GlcNAc(b1-3)Gal(b1-4)GlcNAc(b1-3)Gal(b1-4)GlcNAc(b1-2)Man(a1-3)]Man(b1-4)GlcNAc(b1-4)[Fuc(a1-6)]GlcNAc
# In short: as §1
# [16] = molecular target: Gal(b1-4)GlcNAc(b1-3)Gal(b1-4)GlcNAc(b1-3)Gal(b1-4)GlcNAc(b1-3)Gal(b1-4)GlcNAc(b1-2)Man(a1-3)[Gal(b1-4)GlcNAc(b1-3)Gal(b1-4)GlcNAc(b1-3)Gal(b1-4)GlcNAc(b1-3)Gal(b1-4)GlcNAc(b1-2)Man(a1-6)]Man(b1-4)GlcNAc(b1-4)GlcNAc
# In short: as §1
# [17] = molecular target: Gal(b1-4)GlcNAc(b1-3)GalNAc
# In short: as §1
# Gal(b1-4)GlcNAc6P = molecular target: Gal(b1-4)GlcNAc6P
# In short: as §1
# [18] = molecular target: Gal3S(b1-4)[Fuc(a1-3)]Glc6S
# In short: as §1
# GlcA(b1-6)Gal = molecular target: GlcA(b1-6)Gal
# In short: as §1
# [19] = molecular target: GlcNAc(a1-3)Gal(b1-4)GlcNAc
# In short: as §1
# [20] = molecular target: GlcNAc(a1-4)Gal(b1-4)GlcNAc(b1-3)Gal(b1-4)Glc
# In short: as §1
# [21] = molecular target: GlcNAc(b1-2)Man(a1-3)[GlcNAc(b1-4)][GlcNAc(b1-2)Man(a1-6)]Man(b1-4)GlcNAc(b1-4)GlcNAc
# In short: as §1
# [22] = molecular target: GlcNAc(b1-2)[GlcNAc(b1-4)]Man(a1-3)[GlcNAc(b1-4)][GlcNAc(b1-2)[GlcNAc(b1-6)]Man(a1-6)]Man(b1-4)GlcNAc(b1-4)GlcNAc
# In short: as §1
# [23] = molecular target: GlcNAc(b1-3)Gal(b1-4)GlcNAc(b1-2)Man(a1-3)[GlcNAc(b1-3)Gal(b1-4)GlcNAc(b1-2)Man(a1-6)]Man(b1-4)GlcNAc(b1-4)[Fuc(a1-6)]GlcNAc
# In short: as §1
# [24] = molecular target: GlcNAc(b1-3)Gal(b1-4)GlcNAc(b1-3)Gal(b1-4)GlcNAc
# In short: as §1
# [25] = molecular target: GlcNAc(b1-3)Gal(b1-4)GlcNAc(b1-3)Gal(b1-4)GlcNAc(b1-2)Man(a1-3)[GlcNAc(b1-3)Gal(b1-4)GlcNAc(b1-3)Gal(b1-4)GlcNAc(b1-2)Man(a1-6)]Man(b1-4)GlcNAc(b1-4)[Fuc(a1-6)]GlcNAc
# In short: as §1
binder,measurement,setting,value
B1,glycan array binding signal (z-score),[1],-0.605
same,glycan array binding signal (z-score),[2],1.72
same,glycan array binding signal (z-score),[3],1.97
same,glycan array binding signal (z-score),[4],-0.294
same,glycan array binding signal (z-score),Fuc(a1-2)Gal6S(b1-4)Glc,0.733
same,glycan array binding signal (z-score),[5],-0.344
same,glycan array binding signal (z-score),[6],-1.15
same,glycan array binding signal (z-score),[7],0.864
same,glycan array binding signal (z-score),[8],2.37
same,glycan array binding signal (z-score),[9],-0.96
same,glycan array binding signal (z-score),Fuc(a1-3)GlcNAc,-0.654
same,glycan array binding signal (z-score),[10],1.84
same,glycan array binding signal (z-score),Gal(b1-3)Gal(b1-4)GlcNAc,0.043
same,glycan array binding signal (z-score),[11],-0.211
same,glycan array binding signal (z-score),[12],-0.718
same,glycan array binding signal (z-score),[13],1.04
same,glycan array binding signal (z-score),[14],-0.238
same,glycan array binding signal (z-score),[15],0.644
same,glycan array binding signal (z-score),[16],-0.527
same,glycan array binding signal (z-score),[17],-0.295
same,glycan array binding signal (z-score),Gal(b1-4)GlcNAc6P,0.159
same,glycan array binding signal (z-score),[18],2.1
same,glycan array binding signal (z-score),GlcA(b1-6)Gal,0.793
same,glycan array binding signal (z-score),[19],0.79
same,glycan array binding signal (z-score),[20],0.389
same,glycan array binding signal (z-score),[21],-0.798
same,glycan array binding signal (z-score),[22],-0.159
same,glycan array binding signal (z-score),[23],0.596
same,glycan array binding signal (z-score),[24],-0.689
same,glycan array binding signal (z-score),[25],2.11
